Records with an inconclusive call do not appear. Values without a mark were called inactive. The call rests on the fitted dose curve; in most records, active means well fitted inhibition curve with a large enough effect; inconclusive means small, poorly fitted or top-dose-only effect; inactive means flat fitted curve, though single readings scatter.
On the % scale 0 is the no-effect control and ±100 the full control effect.

Calcium and integrin-binding protein 1 (Homo sapiens), sequence (Q99828 whole entry, looked up): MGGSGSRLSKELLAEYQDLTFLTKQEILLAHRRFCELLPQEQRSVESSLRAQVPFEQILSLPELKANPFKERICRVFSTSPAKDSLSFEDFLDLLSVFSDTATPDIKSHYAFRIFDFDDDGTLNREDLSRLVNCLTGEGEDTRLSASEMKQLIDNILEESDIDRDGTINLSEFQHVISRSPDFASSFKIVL

The assay deals with Calcium and integrin-binding protein 1 (Homo sapiens) (UniProt Q99828). In words: Primary qHTS for Identification of Calcium Integrin Binding Protein 1 (CIB1) Competitor (AID 1508620).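 Further: GST tagged CIB1 binding a fluorescein labelled alphaIIb integrin peptide tracer; top concentration of the series differs between compounds.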 The following applies: CIB1-GST / FITC-alphaIIb peptide fluorescence polarization; series mostly up to 114 µM; activity change, negative = inhibition: at the top concentration. In short, it runs like this:
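CIB1-GST (1 uM final) and compound incubated 15 min at room temperature before adding FITC-alphaIIb peptide tracer (100 nM final). Competition for binding read by fluorescence polarization (ex 480, em 540) after another 15 min at room temperature.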
(Quantitative high-throughput screening tests each substance at several concentrations.)
As to `O=C(c1ccccc1O)N(Cc1cccs1)Cc1cccs1`, the “activity change, negative = inhibition” value is 1.74%.
The figure for `O=C1CCCC2=C1C(c1[nH]ncc1Cl)N=C(Nc1nccs1)N2` (configuration not stated) is -7.13%; for `c1coc(-c2ccc3ncnc(NCc4cccs4)c3c2)c1` it is -14.8%.
On to `O=C(OCC#CCSc1nnc(-c2cccc3ccccc23)o1)c1cc2ccccc2o1`, for which the “activity change, negative = inhibition” value was -3.02%.
The figure for `O=C(COC(=O)CNC(=O)c1ccccc1)Nc1cc(C(F)(F)F)ccc1Cl` is -4.1%; for `S=C(Nc1ccc(Cl)c(Cl)c1)Nc1nnc(-c2ccncc2)s1` it is -13.9%.
As for `COc1cccc(CNc2ccc(S(=O)(=O)Nc3ccc(N4CCNCC4)cc3)cc2)c1O`, the “activity change, negative = inhibition” value is -3.5%.
The figure for `O=C(Nc1ccc(-c2nc3ccccc3[nH]2)cc1)Nc1ccc2occc2c1` is -1.67%; for `CC(C)c1ccccc1-c1nc(NCc2ccc(-c3cccnc3)cc2)c2[nH]cnc2n1` it is -3.36%.
The figure for `COc1cc(O)c(C(CC(=O)N2CCCC(c3nc4ccccc4o3)C2)c2ccc3c(c2)OCO3)c(OC)c1` (configuration not stated) is -7.29% [at 228 µM]; for `Cc1cc2c(s1)c1cnn(Cc3ccc(S(C)(=O)=O)cc3)c(=O)c1n2C` it is 6.19%.
Then `Cc1ccc(CNc2ncnc3ccc(-c4oc(-c5ccccc5)nc4C)cc23)o1`, with -7.71%.
Take `NC(=O)C1CCN(c2nc(-c3ccc(F)cc3)cs2)CC1`: the “activity change, negative = inhibition” value was 10.7%.
`O=C1c2ccccc2C(=O)N1Cc1ccccn1`: the “activity change, negative = inhibition” value was -4.4%.
The figure for `COc1ccc(C2=Nn3c(nnc3-c3cccc(OC)c3OC)SC2)cc1OC` is 2.48%; for `Cc1ccc(CNc2ncnc3ccc(-c4sc(C)nc4C)cc23)o1` it is -14.2%.
For the molecule `Cc1ccc2nsnc2c1S(=O)(=O)Nc1cccc2cccnc12`, the “activity change, negative = inhibition” value is -4.15%.
The figure for `O=C(Nc1nc2cc(C(F)(F)F)ccc2s1)c1ccc(-c2cccc([N+](=O)[O-])c2)o1` is 1.09%.
Then `COc1ccc(-c2nc3ccccc3c(=O)n2Cc2ccc(CNC(=O)CO)cc2)cc1COc1ccc(NC(C)=O)cc1`, with -8.89%; and `Cc1occc1-c1ccc2ncnc(NCCc3cnc[nH]3)c2c1`, with 1.38%; and `Oc1cccc2cc(CNc3ccccc3F)cnc12`, with -11.9%.
Consider `Cc1ccc(-c2ccc(=O)n(CC(=O)NCCCN(C)C)n2)cc1`, for which the “activity change, negative = inhibition” value was -1.42%.

Values taken from PubChem BioAssay (NCATS).
